PubChem BioAssay (NCATS)
Results filed as inconclusive are left out. Where a call stands in place of a potency, no number is given. Active and inactive are the calls of the source. Calls follow the shape of the dose curve; as a rule, active = well fitted cell-killing curve with a large enough effect; inconclusive = small, poorly fitted or top-dose-only effect; inactive = no such curve, though single readings can be large or run the other way.

Experiment: Quantitative High-Throughput drug screen in 47 multiple myeloma cell lines against the NCATS MIPE library collection: JIM3_ECACC cell viability assay (AID 1918963; also: nearly all actives have a fitted effect of over 35% in size)
Conditions: JIM3 myeloma viability, CellTiter-Glo ATP, 48 h; series mostly up to 45.8 µM
Source text: PI: Beverly A. Mock Ph.D.
Laboratory of Cancer Biology and Genetics,
Center for Cancer Research, National Cancer Institute,
National Institute of Health, Bethesda, Maryland
Drug resistance and disease progression are common in multiple myeloma (MM) patients, underscoring the need for new therapeutic combinations. […] We hypothesized that effective combinations would reduce MYC expression and enhance p16 activity. […] These preclinical data identify potentially useful drug combinations for evaluation in drug-resistant MM and reveal potential mechanisms of combined drug sensitivity.
Described herein is the primary MIPE qHTS used to cherrypick compounds. Validated compounds were then further tested for potential synergistic activiy.
[1] Peat TJ, Gaikwad SM, Dubois W, Gyabaah-Kessie N, Zhang S, Gorjifard S, Phyo Z, Andres M, Hughitt VK, Simpson RM, Miller MA, Girvin AT, Taylor A, Williams D, D'Antonio N, Zhang Y, Rajagopalan A, Flietner E, Wilson K, Zhang X, Shinn P, Klumpp-Thomas C, McKnight C, Itkin Z, Chen L, Kazandijian D, Zhang J, Michalowski AM, Simmons JK, Keats J, Thomas CJ, Mock BA. Drug combinations identified by high-throughput screening promote cell cycle transition and upregulate Smad pathways in myeloma. Cancer Lett. 2023 Aug 1;568:216284. doi: 10.1016/j.canlet.2023.216284. Epub 2023 Jun 24. PMID: 37356470; PMCID: PMC10408729.
SEQUENCE No. (e.g., 1, 2, 3, etc.); […] (e.g., Cells, Incubation, Reagent, etc.); VALUE and DESCRIPTION.
1; Cells; 5 uL; white, solid bottom 1536-well Greiner assay plate.
2; Compounds; 23 nL; Kalypsis pin tool (Wako USA) equipped with a 1536-well pin head to transfer to the assay plates.
3; Incubation; 48 hours; 37C incubation.
4; Reagent;5uL; CellTiter Glo (Promega).
5; Detector; 425V; Luminescence; Viewlux PerkinElmer.
NOTES (numbers refer to Sequence numbers above)
1. The cell-based screening methods employed in this study were like those previously published. Briefly, the corresponding myeloma cell lines were screened in 1,536-well plates with 500 cells, 5-uL per well for inhibition of cell viability (assessed by measuring ATP levels with CellTiterGlo).
2. NCATS MIPE 4.0 library of approved and investigational drugs were added using the Kalypsis pin tool. Wells treated with DMSO only for 100% viability and media only wells for 0% viability were used as controls.
3. The assay plates were covered and incubated for 48 hours in a 37C, 5% CO2 incubator with controlled humidity.
4. After 48 hours, CellTilter-GloTM luminescent substrate mix (Promega) reagent was added to the assay plate and plates we incubated for 5 min at room temperature.
5. Signal was measured as median relative luminescence units on a ViewLux (PerkinElmer) multiplate reader.
[1] Heske CM, Davis MI, Baumgart JT, Wilson K, Gormally MV, Chen L, Zhang X, Ceribelli M, Duveau DY, Guha R, Ferrer M, Arnaldez FI, Ji J, Tran HL, Zhang Y, Mendoza A, Helman LJ, Thomas CJ. Matrix Screen Identifies Synergistic Combination of PARP Inhibitors and Nicotinamide Phosphoribosyltransferase (NAMPT) Inhibitors in Ewing Sarcoma. Clin Cancer Res. 2017 Dec 1;23(23):7301-7311. doi: 10.1158/1078-0432.CCR-17-1121. Epub 2017 Sep 12. PMID: 28899971; PMCID: PMC6636827.
Potency is read from the fitted curve at half-maximal effect.

| Structure (SMILES) | Potency |
| --- | --- |
| Cc1cc([C@@H](C)Nc2ccccc2C(=O)O)c2nc(N3CCOCC3)cc(=O)n2c1 | 13.6 µM (active) |
| NS(=O)(=O)c1cc2c(cc1Cl)NC=NS2(=O)=O | inactive |
| CCOc1ccc(Cc2cc([C@@H]3O[C@H](CO)[C@@H](O)[C@H](O)[C@@H]3O)ccc2Cl)cc1 | 20.9 µM (active) |
| CCOC(=O)N1CCC(=C2c3ccc(Cl)cc3CCc3cccnc32)CC1 | inactive |
| Cc1[nH]c(=O)c(C#N)cc1-c1ccc2nccn2c1 | inactive |
| NC(=O)c1ccc(-c2nc(-c3ccc4c(c3)OCO4)c(-c3ccccn3)[nH]2)cc1 | inactive |
| CCN(c1ccccc1)c1cc(NC)[n+](C)c(C)n1 | inactive |
| O=C(C=Cc1ccc(/C=C/C(=O)Nc2ccc(C3=NCCN3)cc2)cc1)Nc1ccc(C2=NCCN2)cc1 | inactive |
| O=C(O)[C@@H](c1ccc(OCc2ccc3ccccc3n2)cc1)C1CCCC1 | inactive |
| O=c1[nH]cnc2[nH]ncc12 | inactive |
| Cc1ccc(NC(=O)c2cccc(C(C)(C)C#N)c2)cc1Nc1ccc2ncn(C)c(=O)c2c1 | 11.8 µM (active) |
| Cc1cccc(-c2nn(C(=S)Nc3ccccc3)cc2-c2ccnc3ccccc23)n1 | 13.2 µM (active) |
| CNC[C@H](O)c1cccc(O)c1 | inactive |
| Clc1ccc(Nc2nnc(Cc3ccncc3)c3ccccc23)cc1 | 20.9 µM (active) |
| N#CC[C@H](C1CCCC1)n1cc(-c2ncnc3[nH]ccc23)cn1 | 6.62 µM (active) |
| NC(=O)C1CCCc2c1[nH]c1ccc(Cl)cc21 (stereo not given) | inactive |
| Cn1cc(-c2ccc3nnc(C(F)(F)c4ccc5ncccc5c4)n3n2)cn1 | inactive |
| CNC(=O)c1ccc(C)c(-n2c(C)cc(OCc3ccc(F)cc3F)c(Br)c2=O)c1 | 16.6 µM (active) |
| COc1ccc(CCN2CCN(CCCc3ccccc3)CC2)cc1OC | inactive |
| CC(=O)NC(C)c1ccc(Oc2ccc(OC(C)C)cc2)cc1 (stereo not given) | 3.32 µM (active) |

| Structure (SMILES) | Potency |
| --- | --- |
| CC(C)(N)C(=O)N[C@H](COCc1ccccc1)C(=O)N1CCC2(CC1)CN(S(C)(=O)=O)c1ccccc12 | 7.43 µM (active) |
| NNCCc1ccccc1 | inactive |
| COc1cc(F)c(F)c(Nc2ccc(I)cc2F)c1NS(=O)(=O)C1(C[C@H](O)CO)CC1 | 18.7 µM (active) |
| COc1cc2c(cc1OC)CN(CCc1ccc(NC(=O)c3cccc4c(=O)c5cccc(OC)c5[nH]c34)cc1)CC2 | 6.62 µM (active) |
| O=c1n(CCCN2CCN(c3cccc(Cl)c3)CC2)nc2ccccn12 | inactive |
| CC[C@H](Nc1ncnc2nc[nH]c12)c1nc2cccc(F)c2c(=O)n1-c1ccccc1 | 16.6 µM (active) |
| Nc1nc2[nH]cc(CCc3ccc(C(=O)N[C@@H](CCC(=O)O)C(=O)O)cc3)c2c(=O)[nH]1 | 0.833 µM (active) |
| CCc1ccc(CCOc2ccc(CC3SC(=O)NC3=O)cc2)nc1 (stereo not given) | inactive |
| O=c1[nH]c(-c2ccc(C(F)(F)F)cc2)nc2c1CSCC2 | inactive |
| Cc1ccccc1C(OCCN(C)C)c1ccccc1 (stereo not given) | inactive |
| Nc1ncnc2nc(-c3ccc(N4CCOCC4)nc3)cc(-c3cccc(Br)c3)c12 | 18.7 µM (active) |
| O=C(O)CCc1ccc(NCc2cccc(Oc3ccccc3)c2)cc1 | inactive |
| Cc1csc(NC(=O)c2sc3nc4c(c(C(F)(F)F)c3c2N)CCC4)n1 | inactive |
| CCC(=O)N[C@H]1CC[C@H](C(=O)N(C)c2ccc(-c3nc4ccccc4o3)cc2)C1 | 8.33 µM (active) |
| Fc1ccc(Cl)cc1-c1nc(Nc2ccncc2)c2nccnc2n1 | 13.2 µM (active) |
| CCn1c(-c2nonc2N)nc2c(C#CC(C)(C)O)ncc(OC[C@H]3CCCNC3)c21 | 9.35 µM (active) |
| N[C@@H]1CONC1=O | inactive |
| Cn1cnc([N+](=O)[O-])c1Sc1ncnc2nc[nH]c12 | 14.8 µM (active) |
| NC(=O)c1cnccn1 | inactive |
| COc1ccc([C@@H]2CC(=O)c3c(O)cc(O[C@@H]4O[C@H](CO[C@@H]5O[C@@H](C)[C@H](O)[C@@H](O)[C@@H]5O)[C@@H](O)[C@H](O)[C@@H]4O)cc3O2)cc1O | inactive |
